# Test results as given in article PMC5540273 (PLoS ONE, 2017).
# Test system: SIK
# Details: concentration: 1 μM, replicates: in singlicate; n = 1
# 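Also: KINOMEscan kinase panel screen.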
row,Compound,%Inh
1,[2H]C([2H])(c1cccc(C(F)(F)F)c1C)n1ccn2c(=O)nc(N3CCOCC3)cc12 [GSK2336394],0%
2,N#Cc1c(N2CCOCC2)sc(-c2ccn[nH]2)c1-c1ccc(Cl)cc1,13%
3,CN(C1=C(c2ccccc2)C(=O)NC1=O)c1ccccc1 [SB-334860],7%
4,Cc1cn2c(=O)cc(N3CCOCC3)nc2n1Cc1cccc(Cl)c1Cl [GSK2334006],4%
5,Fc1ccc(-c2ncn(CCCN3CCOCC3)c2-c2cccnc2)cc1 [SB-211743],0%
6,O=c1cc(N2CCOCC2)nc2n(Cc3cccc(F)c3)ccn12 [GSK2297430],4%
7,O=C(Nc1cccc(-c2nn3ncccc3c2-c2ccnc(Nc3cccc(C(F)(F)F)c3)n2)c1)c1c(F)cccc1F [GSK299495],0%
8,Cc1c2ccc(N(C)c3ccnc(Nc4cccc(S(N)(=O)=O)c4)n3)cc2nn1Cc1ccccc1.Cl.Cl [GW787226],72%
9,O=C(Nc1n[nH]c2cc(-c3cccc(F)c3)ccc12)C1CC1 [SB-735464],0%
10,CCCCCc1nc2c(N)ncnc2n1CCCCC [SKF-97255],8%
11,Cc1ccc(C(=O)NCC(N)=O)cc1-n1c(C)cc(OCc2ccc(F)cc2F)c(Br)c1=O,6%
12,NCC(NC(=O)c1cc(-c2cn[nH]c2)c(-c2ccnc3[nH]ccc23)s1)c1ccccc1.O=C(O)C(F)(F)F.O=C(O)C(F)(F)F (stereo not drawn) [GSK1325775],0%
13,COc1ccc(Nc2nccc(N3CCC(NC(=O)Nc4cccc(C(C)=O)c4)C3)n2)cc1 (stereo not drawn) [GSK1379731],0%
14,COCCNC(=O)c1ccc(-c2cc(C(=O)NC3CC3)cc(F)c2C)cc1 [GW868318],6%
15,COC(=O)Nc1nc2cc(Oc3ccc(NC(=O)Nc4cc(F)ccc4F)cc3)ccc2[nH]1.Cl [GW701424],0%
16,O=C(c1ccc(-c2cc(-c3c[nH]nc3-c3ccccn3)ccn2)cc1)N1CCOCC1 [GW812171],0%
17,NS(=O)(=O)c1cccc(-c2ccc3nccc(-c4cccc(S(N)(=O)=O)c4)c3c2)c1 [GW867253],0%
18,CN1c2ccc(CNc3ccc(F)cc3)cc2-c2c(cnn2C)S1(=O)=O,0%

row,Compound,%Inh
1,O=c1cc(N2CCOCC2)nc2n(Cc3cccc(C(F)(F)F)c3)ccn12 [GSK2297543],0%
2,Nc1nccc(-c2c(-c3ccc(F)cc3)ncn2C2CCN(CC(F)(F)F)CC2)n1 [SB-236560],0%
3,O=c1cc(N2CCOCC2)nc2n(Cc3cccc(Cl)c3Cl)c(C3CC3)nn12 [GSK2358994],0%
4,Fc1ccc(-c2ncn(CCCN3CCOCC3)c2-c2ccccn2)cc1 [SB-211742],11%
5,CC(C)Oc1ccc2c(-c3ccnc(Nc4ccc(N5CCN(C)CC5)cc4)n3)cnn2n1 [GW696155],79%
6,COc1ccc(COc2cc(-n3cnc4ccccc43)sc2C(N)=O)cc1 [GSK1024304],0%
7,C[C@@H](Oc1cc(-n2cnc3ccc(NC(=O)NC(C)(C)C)cc32)sc1C(N)=O)c1ccccc1Cl [GSK346294],0%
8,Cl.Nc1ncnc2occ(-c3ccc(NC(=O)Nc4cc(C(F)(F)F)ccc4F)cc3)c12 [SB-707548],0%
9,COc1cc2c(cc1OCCN1CCN(C)CC1)ncc1c3ccc(C#N)cc3[nH]c21,17%
10,O=C(NCCNc1ccnc(Nc2ccc(F)cc2)n1)Nc1ccccc1F [GSK1379880],0%
11,O=C(NCCNc1ccnc(Nc2ccc(F)cc2)n1)c1cc2ccccc2s1 [GSK1379874],0%
12,COc1cc2ncn(-c3cc(OCc4sccc4Cl)c(C(N)=O)s3)c2cc1OC [GSK448459],8%
13,Cc1cccc(-c2nc(-c3ccc(S(C)(=O)=O)cc3)sc2-c2ccncc2)c1,12%
14,CCc1nc(-c2cccc(C)c2)c(-c2ccnc(NCc3ccccc3)c2)s1,5%
15,c1ccc(-c2cc(-c3c[nH]nc3-c3ccccn3)ccn2)cc1 [GW576604],0%
16,COc1cc(Nc2nccc(N3CCC(NC(=O)c4cccc(NC(C)=O)c4)C3)n2)cc(OC)c1OC (stereo not drawn) [GSK1379754],10%
17,Cn1ccc2ncnc(Oc3ccc(NC(=O)Nc4ccncc4)c(Cl)c3)c21,0%
18,Cl.Oc1cccc(Nc2ccnc3cc(-c4ccncc4)ccc23)c1 [GW494601],72%
